PubChem BioAssay (NCATS)
Results filed as inconclusive are left out. The source made the active and inactive calls. Calls come from the whole dose curve; as a rule, active = well fitted inhibition curve with a large enough effect; inconclusive = small, poorly fitted or top-dose-only effect; inactive = flat fitted curve, though single readings scatter.

Columns and labels:
Experiment in all cases: qHTS profiling for inhibitors of Plasmodium falciparum proliferation (AID 504749); note: nearly all actives have a fitted effect of over 60% in size
Settings in all cases: P. falciparum in erythrocytes, SYBR Green DNA, 72 h; series mostly up to 28.7 µM
ATS95 = system: ATS95
Method in brief: (§1)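 Quantitative HTS: compounds pinned into medium, infected erythrocytes added (0.3% parasitemia, 2.5% hematocrit), 72 h culture at 37 C under 5% CO2. Saponin/Triton lysis with SYBR Green I, overnight RT, then fluorescence read.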

C2A = system: C2A
Method in brief: as §1

CP237 = system: CP237
Method in brief: as §1

CP238 = system: CP238
Method in brief: as §1

CP262 = system: CP262
Method in brief: as §1

CP265 = system: CP265
Method in brief: as §1

CP268 = system: CP268
Method in brief: as §1

CP269 = system: CP269
Method in brief: as §1

CP286 = system: CP286
Method in brief: as §1

CP305 = system: CP305
Method in brief: as §1

CP325 = system: CP325
Method in brief: as §1

CP335 = system: CP335
Method in brief: as §1

DIV30 = system: DIV30
Method in brief: as §1

Dd2 = system: Dd2
Method in brief: as §1

ECU = system: ECU
Method in brief: as §1

GB4 = system: GB4
Method in brief: as §1

HB3 = system: HB3
Method in brief: as §1

P93_24 = system: P93_24
Method in brief: as §1

PAD = system: PAD
Method in brief: as §1

PC26 = system: PC26
Method in brief: as §1

Measured: Potency

CCN(CC)CCO[C@H]1CC[C@@]2(C)C(=CC[C@@H]3[C@H]2CC[C@]2(C)C(=O)CC[C@H]32)C1
inactive: ATS95 | C2A | CP237 | CP238 | CP262 | CP265 | CP268 | CP269 | CP286 | CP305 | CP325 | CP335 | DIV30 | Dd2 | ECU | GB4 | HB3 | P93_24 | PAD | PC26
